Among the data in PubChem BioAssay AID652115 (Broad Institute, 2013) are inhibition values, retold here.

About 3,800 (1.2%) of roughly 330,000 compounds were called active. Cut-off read from the data, not from the text of the source: active = inhibition above about 15%; inconclusive = no clear call, values can overlap the other calls; inactive = below that. What follows is part of a selection rich in actives, with near analogues and random picks from the rest.

Sequence of NAD-dependent protein deacylase sirtuin-5, mitochondrial (Homo sapiens) (Q9NXA8 whole entry, looked up): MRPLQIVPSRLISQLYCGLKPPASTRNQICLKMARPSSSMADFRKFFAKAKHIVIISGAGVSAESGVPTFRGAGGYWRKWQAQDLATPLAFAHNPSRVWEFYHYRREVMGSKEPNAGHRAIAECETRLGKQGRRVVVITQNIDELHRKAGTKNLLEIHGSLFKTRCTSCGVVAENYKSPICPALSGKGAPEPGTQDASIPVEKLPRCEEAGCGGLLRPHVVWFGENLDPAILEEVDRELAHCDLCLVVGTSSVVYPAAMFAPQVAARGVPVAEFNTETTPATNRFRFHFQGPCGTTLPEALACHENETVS

The experiment concerns the target NAD-dependent protein deacylase sirtuin-5, mitochondrial (Homo sapiens) (UniProt Q9NXA8). In words: SIRT5 desuccinylase inhibitors, primary screen, biochemical, fluorescence imaging, single point, set 5 (AID 652115). The settings on record: Purified SirT5, succinyl-peptide AMC, trypsin-coupled fluorescence; at 15 µM; active compounds read high.
As for `Cc1ccc(S(=O)(=O)Nc2ccc3c(c2)CC(=O)N([C@@H](C)CO)C[C@H](C)[C@H](CN(C)Cc2ccc(C(=O)Nc4ccccc4N)cc2)O3)cc1`, the inhibition is 3.56% (inactive). The result for `Cc1ccc(C(=O)COC(=O)CCN2C(=O)C3C4CCC(C4)C3C2=O)cc1C` (configuration not stated) reads -2.42% (inactive). For `C[C@@H]1CN([C@H](C)CO)S(=O)(=O)c2ccc(C3=CCCC3)cc2O[C@H]1CN(C)C(=O)Nc1ccc2c(c1)OCO2`, the inhibition is 7.25% (inactive). The result for `COc1ccccc1OCC(=O)O/N=C(\N)c1ccccn1` reads 0.993% (inactive); that for `O=C(Cc1ccccn1)NCC[C@H]1CC[C@@H](NS(=O)(=O)c2ccc(F)cc2)[C@H](CO)O1`, -3.9% (inactive); that for `CC(C)NC(=O)Nc1ccc2c(c1)CC(=O)N([C@H](C)CO)C[C@H](C)[C@H](CN(C)Cc1ccc3c(c1)OCO3)O2`, 4.37% (inactive). The result for `COc1ccc(CCNS(=O)(=O)c2ccc(F)cc2)cc1OC` reads -1.59% (inactive); that for `Cc1cnc(C)c(N2CCN(C(=O)C3CCC(=O)N(CCc4cccc(F)c4)C3)CC2)n1` (configuration not stated), -3.12% (inactive). The value for `O=C(C[C@@H]1CC[C@H]2[C@@H](COC[C@@H](O)CN2Cc2nccs2)O1)NCc1ccc(-c2ccccc2)cc1` was 3.03% (inactive); that for `COC(=O)c1ccc([C@@H](O)[C@H](C)C(=O)CC(=O)OC(C)(C)C)cc1` was 37.8% (active); that for `O=C(Nc1ccc(C(F)(F)F)cc1)N[C@@H]1CC[C@H](CC(=O)N2CCCCC2)O[C@H]1CO` was -2.54% (inactive).

As to `Cc1sc(NC(=O)c2ccc3ncsc3c2)c(C(N)=O)c1C`, the inhibition is -6.86% (inactive).

Consider `Cc1ccc(S(=O)(=O)N(C)C[C@@H]2OCc3ccccc3-c3c(n(C)c4ccccc34)C(=O)N([C@@H](C)CO)C[C@@H]2C)cc1`, for which the inhibition was 17.7% (active). On to `C[C@@H](O)C#Cc1cnc2c(c1)C(=O)N([C@@H](C)CO)C[C@H](C)[C@H](CN(C)Cc1cncnc1)O2`, for which the inhibition was 8.12% (inactive). Turning to `C[C@@H]1CN([C@@H](C)CO)S(=O)(=O)c2ccc(C#Cc3ccc(F)cc3)cc2O[C@@H]1CN(C)CC1CC1`, the inhibition is 15.1% (active).

Regarding `C[C@@H]1CN([C@H](C)CO)C(=O)c2c(c3ccccc3n2C)-c2ccccc2CO[C@H]1CN(C)Cc1ccc(F)cc1`, the inhibition is 8.7% (inactive). On to `O=C(C[C@H]1C[C@H]2c3cc(NC(=O)NC4CCCC4)ccc3O[C@H]2[C@H](CO)O1)NCCc1ccccc1`, for which the inhibition is -4.04% (inactive). In the case of `O=C(Nc1ccc(C(F)(F)F)cc1)N[C@@H]1CC[C@H](CCNC(=O)c2ccccc2F)O[C@@H]1CO`, the inhibition was 0.363% (inactive). The result for `Cc1ccccc1NC(=O)Cn1c(=O)n(CC2CCCO2)c(=O)c2ccccc21` (configuration not stated) reads -0.914% (inactive). The value for `C[C@@H]1CCCCO[C@H](CN(C)Cc2ccc(C(F)(F)F)cc2)[C@H](C)CN([C@H](C)CO)C(=O)c2cc(NC(=O)Nc3ccc(F)cc3)ccc2O1` was 5.62% (inactive); that for `CCN(CC)c1ncnc2c1ncn2[C@H]1CN(Cc2cccs2)C[C@@H](CO)O1` was 0.751% (inactive). The value for `C(=N\Nc1ccc2ccccc2n1)/c1ccc2c(c1)OCO2` was 15.4% (active); that for `COc1ccc2c3c([nH]c2c1)[C@H](CO)N(C(=O)C1CCCCC1)CC31CCN(C(=O)c2ccncc2)CC1` was -1.36% (inactive).

As to `CN(C)CC(=O)Nc1ccc2c(c1)[C@H]1C[C@@H](CC(=O)NCc3ccc(Cl)cc3)O[C@@H](CO)[C@H]1O2`, the inhibition is 4.32% (inactive). The result for `C[C@@H]1CN([C@H](C)CO)C(=O)c2cccc(NS(=O)(=O)c3ccc(Cl)cc3)c2O[C@H]1CN(C)Cc1ccc(C(F)(F)F)cc1` reads 2.17% (inactive); that for `Cc1ccc(S(=O)(=O)N2C[C@H](O)COC[C@H]3O[C@H](CC(=O)N[C@H]4CCN(Cc5ccccc5)C4)CC[C@@H]32)cc1`, -1.53% (inactive); that for `CO[C@H]1CN(C)C(=O)c2cc(NC(=O)C3CC3)ccc2OC[C@H](C)N(C(=O)CN(C)C)C[C@H]1C`, 0.163% (inactive).

As for `C[C@@H]1CN([C@@H](C)CO)C(=O)Cc2cc(NC(=O)Cc3ccccc3)ccc2O[C@@H]1CN(C)Cc1ccc(Oc2ccccc2)cc1`, the inhibition was 15.7% (active). As to `O=C(C[C@H]1C[C@@H]2c3cc(NC(=O)C4CCC4)ccc3O[C@@H]2[C@H](CO)O1)NCCN1CCCCC1`, the inhibition was -1.29% (inactive). The value for `COc1ccccc1C(=O)NCc1nnc(SC(C)C(=O)Nc2nccs2)n1C` (configuration not stated) was -2% (inactive); that for `COC1=C/C(=C/c2c(N)n3nc(CC(=O)N4CCOCC4)sc3nc2=O)C=CC1=O` was 15.9% (active); that for `COCC(=O)N1CC2(C1)[C@@H](c1ccc(-c3cccc(F)c3)cc1)[C@@H](CO)N2C(=O)COC` was -1.31% (inactive). The result for `O=C(C1CCCC1)N1CC(=O)N2[C@H](C1)[C@@H](c1ccc(-c3cccnc3)cc1)[C@@H]2CO` reads 1.11% (inactive); that for `COc1cnc(SCc2ccc(Cl)c(Cl)c2)nc1Cl`, -1.51% (inactive). The result for `O=C1/C(=C/c2ccc3c(c2)OCO3)CCC/C1=C\c1ccc2c(c1)OCO2` reads 15.2% (active); that for `OC[C@@H]1CN(Cc2cccs2)C[C@H](n2cnc3c(NC4CCCC4)ncnc32)O1`, 5.79% (inactive). Take `O=C(C[C@H]1CC[C@@H]2[C@H](COC[C@H](O)CN2S(=O)(=O)c2ccc(F)cc2)O1)NCCN1CCCCC1`: the inhibition is -1.86% (inactive). The value for `O=C(C[C@@H]1CC[C@@H]2[C@H](COC[C@H](O)CN2S(=O)(=O)c2ccccc2)O1)N[C@H]1CCN(Cc2ccccc2)C1` was -3.32% (inactive); that for `COCCNC(=O)C1CCN(S(=O)(=O)c2ccc3c(c2)OCCO3)CC1` was -1.09% (inactive); that for `CCOC(=O)c1c(NC(=O)C(C)Sc2c[nH]c3ccccc23)sc2c1CCC2` (configuration not stated) was 0.63% (inactive). With `O=C(NCC[C@@H]1CC[C@H](NC(=O)C2CC2)[C@H](CO)O1)c1cnccn1`, the inhibition is 1.79% (inactive).

For the compound `C[C@@H]1CN([C@H](C)CO)C(=O)c2cc(C#CC3CCCC3)cnc2O[C@H]1CN(C)S(C)(=O)=O`, the inhibition is -4.07% (inactive).

A word on the inhibition: it is the change of the read-out against control, counted positive when it falls.
